Potency and affinity values are given separately. Records with an inconclusive call do not appear. Active and inactive are the calls of the source.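 How the source made its calls, unless noted: active means signal-lowering compounds whose fitted half-maximal concentration is at or below twice the top tested dose in every run; inconclusive means runs disagree, flat 30 to 70% inhibition, or poor curve fit; inactive means the rest.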
Test: IOSE-T80 viability loss, PAX8-independent line – cell-based, cherry-pick, selectivity assay for PAX8 inhibitor project, dose response (AID 687032;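 active means fitted half-maximal concentration for viability loss no higher than twice the top valid dose, in every repeat run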;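 further: cells exposed to compound for 96 h before reading; 0% = neutral control wells and -100% = 2 µM mitoxantrone kill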)
Conditions: CellTiterGlo ATP luminescence, 96 h; series mostly up to 35 µM; activity change, negative = viability loss: at the top concentration

| SMILES | activity change, negative = viability loss |
| --- | --- |
| Cc1ccc(S(=O)(=O)N(C)C[C@H]2Oc3ccc(NC(=O)Nc4ccc(C(F)(F)F)cc4)cc3CC(=O)N([C@H](C)CO)C[C@@H]2C)cc1 | 15.4% (inactive) |
| C[C@@H]1CN([C@H](C)CO)C(=O)c2cc(NC(=O)Nc3ccc(F)cc3)ccc2O[C@@H](C)CCCCO[C@H]1CN(C)C(=O)Nc1ccc(F)cc1 | 3.2% (inactive) |
| C[C@@H]1CCCCO[C@@H](CN(C)C(=O)Nc2ccc(C(F)(F)F)cc2)[C@H](C)CN([C@H](C)CO)C(=O)c2cc(NS(=O)(=O)c3ccccc3)ccc2O1 | 19.3% (inactive) |
| CN1c2ccc(-c3ccc(C#N)cc3)cc2[C@@H]2[C@@H](CCN2C(=O)NC2CCCCC2)[C@@H]1CO | 2.7% (inactive) |
| CN1c2ccc(C3=CCCCC3)cc2[C@H]2[C@H](CCN2C(=O)NC2CCCCC2)[C@@H]1CO | 19.2% (inactive) |
| C[C@@H]1CCCCO[C@@H](CN(C)Cc2ccc(Cl)c(Cl)c2)[C@H](C)CN([C@H](C)CO)C(=O)c2cc(NS(=O)(=O)c3ccc(F)cc3)ccc2O1 | 0.128% (inactive) |
| C[C@@H]1CN([C@@H](C)CO)C(=O)Cc2cc(NC(=O)Nc3ccc(C(F)(F)F)cc3)ccc2O[C@H]1CN(C)Cc1ccc(Oc2ccccc2)cc1 | 8.61% (inactive) |
| Cc1ccc(S(=O)(=O)Nc2ccc3c(c2)C(=O)N([C@@H](C)CO)C[C@H](C)[C@H](CN(C)Cc2ccc(C(F)(F)F)cc2)OCCCC[C@@H](C)O3)cc1 | 9.12% (inactive) |
| CCCC#Cc1ccc2c(c1)O[C@H](CN(C)Cc1ccccc1)[C@@H](C)CN([C@H](C)CO)S2(=O)=O | 14.4% (inactive) |
| Cc1ccc(S(=O)(=O)N(C)C[C@@H]2OCCCC[C@H](C)Oc3ccc(NS(=O)(=O)c4ccc(F)cc4)cc3C(=O)N([C@H](C)CO)C[C@H]2C)cc1 | 15.7% (inactive) |
| COc1ccc(S(=O)(=O)N(C)C[C@H]2Oc3ccc(NC(=O)Nc4ccc(C(F)(F)F)cc4)cc3CC(=O)N([C@H](C)CO)C[C@@H]2C)cc1 | 10.8% (inactive) |
| CNC[C@@H]1Oc2cc(C#CC3CCCCC3)ccc2S(=O)(=O)N([C@@H](C)CO)C[C@@H]1C | 12% (inactive) |
| C[C@@H]1CCCCO[C@H](CN(C)C(=O)Nc2ccc(C(F)(F)F)cc2)[C@H](C)CN([C@@H](C)CO)C(=O)c2cc(NS(=O)(=O)c3ccc(Cl)cc3)ccc2O1 | 12.1% (inactive) |
| CO[C@H]1CN(C)C(=O)c2cc(NC(=O)c3nc4ccccc4s3)ccc2OC[C@H](C)N(Cc2cccnc2)C[C@H]1C | 23.5% (inactive) |
| C[C@H](CO)N1C[C@H](C)[C@H](CN(C)S(=O)(=O)c2cccs2)OCCCC[C@H](C)Oc2ccc(NC(=O)NC3CCCCC3)cc2C1=O | 1.74% (inactive) |
| C[C@H](CO)N1C[C@H](C)[C@H](CN(C)C(=O)NC2CCCCC2)Oc2cc(C#Cc3cccc(F)c3)ccc2S1(=O)=O | 6.39% (inactive) |

Test: CMV-driven luciferase expression suppression in HEK293 – cell-based, luminescence, dry powder, counter-screen for Pax8 inhibitor project, dose response (AID 743020);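 further: HEK293 cells stably expressing the CMV luciferase reporter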
Conditions: HEK293 CMV-luciferase reporter, SteadyGlo luminescence, 24 h; series mostly up to 35 µM; activity change, negative = inhibition: at the top concentration

| SMILES | activity change, negative = inhibition |
| --- | --- |
| Cc1ccc(S(=O)(=O)N(C)C[C@@H]2Oc3cc(C#Cc4ccncc4)ccc3S(=O)(=O)N([C@@H](C)CO)C[C@H]2C)cc1 | 4.88% (inactive) |
| C[C@H]1CN([C@@H](C)CO)C(=O)c2cccc(NC(=O)Nc3ccc(F)cc3)c2O[C@H]1CN(C)C(=O)Nc1ccc(C(F)(F)F)cc1 | -0.012% (inactive) |
| COc1ccc(-c2ccc3c(c2)[C@@H]2[C@@H](CCN2C(=O)C2CCCC2)[C@H](CO)N3C)cc1 | 0.752% (inactive) |
| C[C@@H]1CCCCO[C@H](CN(C)Cc2ccc(Cl)c(Cl)c2)[C@H](C)CN([C@@H](C)CO)C(=O)c2cc(NC(=O)Nc3ccc(F)cc3)ccc2O1 | -0.041% (inactive) |
| COc1ccccc1-c1ccc2c(c1)O[C@H](CN(C)Cc1ccc3c(c1)OCO3)[C@H](C)CN([C@@H](C)CO)S2(=O)=O | -1.74% (inactive) |
| Cc1ccc(S(=O)(=O)N(C)C[C@@H]2Oc3c(NC(=O)c4ccc(-c5nccs5)cc4)cccc3C(=O)N([C@@H](C)CO)C[C@@H]2C)cc1 | 1.58% (inactive) |
| CCCN1[C@H](C(=O)N2CCOCC2)[C@@H](CO)[C@@H]2Cn3c(ccc(/C=C/c4ccccc4)c3=O)[C@@H]21 | 4.45% (inactive) |
| C[C@@H]1CCCCO[C@@H](CN(C)Cc2ccc(C(F)(F)F)cc2)[C@H](C)CN([C@@H](C)CO)C(=O)c2cc(NS(=O)(=O)c3ccccc3)ccc2O1 | -7.08% (inactive) |
| O=C(C[C@H]1C[C@@H]2c3cc(NC(=O)Nc4ccc(C(F)(F)F)cc4)ccc3O[C@@H]2[C@@H](CO)O1)NCCc1ccccc1 | 3.7% (inactive) |
| C[C@@H]1CN([C@@H](C)CO)C(=O)c2cc(NC(=O)c3ccccc3)ccc2O[C@@H](C)CCCCO[C@H]1CN(C)Cc1ccc(C(F)(F)F)cc1 | -5.52% (inactive) |
| CC(C)CC#Cc1ccc2c(c1)O[C@H](CN(C)S(=O)(=O)c1ccc(F)cc1)[C@H](C)CN([C@@H](C)CO)S2(=O)=O | -21.2% (inactive) |
| C[C@@H]1CN([C@H](C)CO)C(=O)c2cc(NS(=O)(=O)c3ccc(F)cc3)ccc2O[C@@H]1CN(C)Cc1ccc(C(F)(F)F)cc1 | -1.26% (inactive) |
| O=C(Nc1cccc(F)c1)N1CCCCN2[C@@H](CO)[C@@H](c3ccc(-c4ccncc4)cc3)[C@@H]2C1 | -1.39% (inactive) |
| C[C@@H]1CCCCO[C@H](CN(C)C(=O)c2ccccc2)[C@@H](C)CN([C@@H](C)CO)C(=O)c2cc(NC(=O)Nc3ccc(C(F)(F)F)cc3)ccc2O1 | -9.56% [at 16 µM] (inactive) |
| COc1ccc(S(=O)(=O)N2CCCCN3[C@H](C2)[C@H](c2ccc(C#CC(C)C)cc2)[C@@H]3CO)cc1 | 3.16% (inactive) |
| C[C@H](CO)N1C[C@H](C)[C@H](CN(C)Cc2ccc3c(c2)OCO3)OCCCC[C@H](C)Oc2ccc(NS(=O)(=O)c3ccc(Cl)cc3)cc2C1=O | -6.71% (inactive) |
| C[C@@H]1CCCCO[C@H](CN(C)C(=O)Cc2ccccc2)[C@H](C)CN([C@@H](C)CO)C(=O)c2cc(NC(=O)Nc3ccc(C(F)(F)F)cc3)ccc2O1 | 1.02% (inactive) |
| COc1ccc(S(=O)(=O)Nc2ccc3c(c2)C(=O)N([C@H](C)CO)C[C@@H](C)[C@H](CN(C)S(=O)(=O)c2ccc(F)cc2)OCCCC[C@H](C)O3)cc1 | 2.31% (inactive) |
| C[C@H](O)C#Cc1ccc2c(c1)O[C@@H](CN(C)Cc1ccc(-c3ccccc3)cc1)[C@@H](C)CN([C@@H](C)CO)S2(=O)=O | -4.9% (inactive) |
| C[C@@H]1CN([C@H](C)CO)C(=O)c2cc(NC(=O)Nc3ccc(C(F)(F)F)cc3)ccc2O[C@@H](C)CCCCO[C@H]1CN(C)C(=O)Nc1ccc(F)cc1 | -23.5% (inactive) |

| SMILES | activity change, negative = inhibition |
| --- | --- |
| C[C@H]1CN([C@@H](C)CO)C(=O)c2ccccc2-c2ccccc2CO[C@H]1CN(C)S(=O)(=O)c1ccc(C(F)(F)F)cc1 | 1.39% (inactive) |
| C[C@@H]1CN([C@@H](C)CO)C(=O)Cc2cc(NC(=O)Nc3ccc(F)cc3)ccc2O[C@H]1CN(C)Cc1ccc(Cl)c(Cl)c1 | 0.391% (inactive) |
| C[C@@H]1CN([C@@H](C)CO)S(=O)(=O)c2ccc(C#C[C@@H](C)O)cc2O[C@@H]1CN(C)Cc1ccc(-c2ccccc2)cc1 | -6.04% (inactive) |
| Cc1ccc(S(=O)(=O)N(C)C[C@H]2Oc3ccc(NC(=O)Nc4ccc(C(F)(F)F)cc4)cc3CC(=O)N([C@H](C)CO)C[C@@H]2C)cc1 | 4.17% (inactive) |
| C[C@@H]1CN([C@H](C)CO)C(=O)c2cc(NC(=O)Nc3ccc(F)cc3)ccc2O[C@@H](C)CCCCO[C@H]1CN(C)C(=O)Nc1ccc(F)cc1 | 5.23% (inactive) |
| C[C@@H]1CCCCO[C@@H](CN(C)C(=O)Nc2ccc(C(F)(F)F)cc2)[C@H](C)CN([C@H](C)CO)C(=O)c2cc(NS(=O)(=O)c3ccccc3)ccc2O1 | -1.04% (inactive) |
| CN1c2ccc(-c3ccc(C#N)cc3)cc2[C@@H]2[C@@H](CCN2C(=O)NC2CCCCC2)[C@@H]1CO | 2.67% (inactive) |
| CN1c2ccc(C3=CCCCC3)cc2[C@H]2[C@H](CCN2C(=O)NC2CCCCC2)[C@@H]1CO | 0.84% (inactive) |
| C[C@@H]1CCCCO[C@@H](CN(C)Cc2ccc(Cl)c(Cl)c2)[C@H](C)CN([C@H](C)CO)C(=O)c2cc(NS(=O)(=O)c3ccc(F)cc3)ccc2O1 | -4.27% (inactive) |
| C[C@@H]1CN([C@@H](C)CO)C(=O)Cc2cc(NC(=O)Nc3ccc(C(F)(F)F)cc3)ccc2O[C@H]1CN(C)Cc1ccc(Oc2ccccc2)cc1 | -17.3% (inactive) |
| Cc1ccc(S(=O)(=O)Nc2ccc3c(c2)C(=O)N([C@@H](C)CO)C[C@H](C)[C@H](CN(C)Cc2ccc(C(F)(F)F)cc2)OCCCC[C@@H](C)O3)cc1 | 1.93% (inactive) |
| CCCC#Cc1ccc2c(c1)O[C@H](CN(C)Cc1ccccc1)[C@@H](C)CN([C@H](C)CO)S2(=O)=O | -1.94% (inactive) |
| Cc1ccc(S(=O)(=O)N(C)C[C@@H]2OCCCC[C@H](C)Oc3ccc(NS(=O)(=O)c4ccc(F)cc4)cc3C(=O)N([C@H](C)CO)C[C@H]2C)cc1 | -7.06% (inactive) |
| COc1ccc(S(=O)(=O)N(C)C[C@H]2Oc3ccc(NC(=O)Nc4ccc(C(F)(F)F)cc4)cc3CC(=O)N([C@H](C)CO)C[C@@H]2C)cc1 | -12% (inactive) |
| CNC[C@@H]1Oc2cc(C#CC3CCCCC3)ccc2S(=O)(=O)N([C@@H](C)CO)C[C@@H]1C | 3.1% (inactive) |
| C[C@@H]1CCCCO[C@H](CN(C)C(=O)Nc2ccc(C(F)(F)F)cc2)[C@H](C)CN([C@@H](C)CO)C(=O)c2cc(NS(=O)(=O)c3ccc(Cl)cc3)ccc2O1 | -7.26% (inactive) |
| CO[C@H]1CN(C)C(=O)c2cc(NC(=O)c3nc4ccccc4s3)ccc2OC[C@H](C)N(Cc2cccnc2)C[C@H]1C | 13.6% (inactive) |
| C[C@H](CO)N1C[C@H](C)[C@H](CN(C)S(=O)(=O)c2cccs2)OCCCC[C@H](C)Oc2ccc(NC(=O)NC3CCCCC3)cc2C1=O | -6.81% (inactive) |
| C[C@H](CO)N1C[C@H](C)[C@H](CN(C)C(=O)NC2CCCCC2)Oc2cc(C#Cc3cccc(F)c3)ccc2S1(=O)=O | 19.7% (inactive) |
